# Data published in the antibiotic and cytotoxicity screens of Wong et al. (2023).
# Screen size: about 39,000 compounds; about 3,300 (8.5%) were called active. Shown is part of a subset that was picked to be rich in actives.
# Test system: HepG2
# Assay: cytotoxicity call (relative viability < 0.9)
# Settings: 10 µM
row,Compound,cytotoxicity call
1,C[C@@H]1CCCCO[C@H](CN(C)C(=O)Nc2ccccc2)[C@H](C)CN([C@H](C)CO)C(=O)c2cc(NC(=O)NC3CCCCC3)ccc2O1,inactive
2,COc1cccc(NC(=O)N[C@@H]2CC[C@H](CC(=O)N3CCOCC3)O[C@@H]2CO)c1,inactive
3,CN(C)c1nc(N)nc(CSc2nnnn2C)n1,inactive
4,Cc1ccc(-c2ccc3c(c2)O[C@@H](CN(C)C(=O)CN(C)C)[C@H](C)CN([C@@H](C)CO)S3(=O)=O)cc1,inactive
5,COc1ccc(S(=O)(=O)N(C)C[C@@H]2OCCCC[C@@H](C)Oc3ccc(NC(=O)CCCCCC(=O)Nc4ccccc4N)cc3C(=O)N([C@H](C)CO)C[C@@H]2C)cc1,inactive
6,Cc1ccc(S(=O)(=O)N(C)C[C@@H]2OCCCC[C@H](C)Oc3ccc(NC(=O)Cc4ccccc4)cc3C(=O)N([C@H](C)CO)C[C@@H]2C)cc1,active
7,C[C@@H]1CN([C@@H](C)CO)C(=O)c2cc(NC(=O)Nc3ccccc3)ccc2O[C@@H](C)CCCCO[C@H]1CN(C)CC1CCCCC1,inactive
8,O=C(C[C@@H]1CC[C@H]2[C@@H](COC[C@H](O)CN2C(=O)c2ccccn2)O1)NC1CCC1,inactive
9,C[C@H](CO)N1C[C@H](C)[C@H](CN(C)C(=O)Nc2ccc(F)cc2)OCCCC[C@H](C)Oc2ccc(NC(=O)NC3CCCCC3)cc2C1=O,inactive
10,Cc1ccccc1S(=O)(=O)N1C[C@H](O)COC[C@@H]2O[C@@H](CC(=O)N3CCOCC3)CC[C@H]21,inactive
11,COc1ccc(NC(=O)N(C)C[C@H]2OCCCC[C@H](C)Oc3ccc(NC(=O)c4ccccc4)cc3C(=O)N([C@H](C)CO)C[C@@H]2C)cc1,inactive
12,C[C@H]1CCCCO[C@H](CN(C)S(=O)(=O)c2ccc(Cl)cc2)[C@@H](C)CN([C@@H](C)CO)C(=O)c2cc(NC(=O)NC3CCCCC3)ccc2O1,inactive
13,C[C@@H]1CN([C@@H](C)CO)C(=O)c2cc(NC(=O)C3CCCCC3)ccc2O[C@@H](C)CCCCO[C@@H]1CN(C)Cc1ccc2c(c1)OCO2,inactive
14,COCCOC(=O)N1C(=O)[C@@]2(c3cc(C#Cc4ccc(OC)cc4)ccc31)[C@H](C(=O)N1CCCCCCC1)[C@H]1C(=O)O[C@H](c3ccccc3)[C@H](c3ccccc3)N1[C@@H]2c1ccc(OCCO)cc1,inactive
15,C[C@@H]1CN([C@@H](C)CO)C(=O)Cc2cc(NS(=O)(=O)c3cccs3)ccc2O[C@H]1CN(C)S(=O)(=O)c1ccc(F)cc1,inactive
16,C[C@H]1CN([C@@H](C)CO)C(=O)c2cccc(NC(=O)Nc3ccc4c(c3)OCO4)c2O[C@@H]1CN(C)S(=O)(=O)c1cn(C)cn1,inactive

row,Compound,cytotoxicity call
1,CC/C(=C\C(=N\O)C(N)=O)[C@@H](C)[N+](=O)[O-],inactive
2,Cc1ccc(S(=O)(=O)Nc2cccc3c2O[C@@H](CN(C)Cc2ccc(-c4ccccc4)cc2)[C@@H](C)CN([C@@H](C)CO)C3=O)cc1,inactive
3,O=C(/C=C/c1ccc(O)c(O)c1)O[C@@H]1C[C@](OC(=O)/C=C/c2ccc(O)c(O)c2)(C(=O)O)C[C@@H](O)[C@H]1O,inactive
4,C[C@H](CO)N1C[C@H](C)[C@H](CN(C)S(=O)(=O)c2ccc(F)cc2)Oc2ncc(C#Cc3ccc(F)cc3)cc2C1=O,active
5,C[C@H]1CN([C@@H](C)CO)C(=O)c2cccc(NS(=O)(=O)c3cn(C)cn3)c2O[C@H]1CN(C)C(=O)Nc1ccc(F)cc1,inactive
6,CC(C)N1C[C@H](CNCc2ccc(Oc3ccccc3)cc2)Oc2c(NC(=O)c3ccncc3)cccc2C1=O,inactive
7,C[C@H]1CN([C@@H](C)CO)S(=O)(=O)c2ccc(-c3cncnc3)cc2O[C@H]1CN(C)C(=O)NC1CCCC1,inactive
8,COc1ccc(S(=O)(=O)N2C[C@@H](O)COC[C@H]3O[C@H](CC(=O)NCCN4CCCCC4)CC[C@@H]32)cc1,inactive
9,C[C@H](N[C@@H](CCc1ccccc1)C(=O)O)C(=O)N1CCC[C@H]1C(=O)O,inactive
10,COc1ccc(S(=O)(=O)N(C)C[C@H]2OCCCC[C@H](C)Oc3ccc(NS(=O)(=O)c4cn(C)cn4)cc3C(=O)N([C@@H](C)CO)C[C@H]2C)cc1,inactive
11,C[C@@H]1CCCCO[C@@H](CN(C)Cc2ccccc2)[C@H](C)CN([C@@H](C)CO)C(=O)c2cc(NC(=O)Nc3cccc4ccccc34)ccc2O1,inactive
12,COc1ccc(S(=O)(=O)N(C)C[C@@H]2OCCCC[C@@H](C)Oc3ccc(NC(=O)C4CCCCC4)cc3C(=O)N([C@H](C)CO)C[C@H]2C)cc1,active
13,C[C@@H]1CN([C@@H](C)CO)C(=O)c2cc(NC(=O)Nc3ccc(C(F)(F)F)cc3)ccc2O[C@@H](C)CCCCO[C@H]1CN(C)S(=O)(=O)c1ccc(F)cc1,inactive
14,O=C1CN(S(=O)(=O)Cc2ccccc2)C[C@@H]2[C@@H](c3ccc(C#Cc4ccc(F)cc4)cc3)[C@@H](CO)N12,active
15,COc1cc(/C=C/C(=O)N2CCC=CC2=O)cc(OC)c1OC(=O)CCCCCCCCCCC(=O)Oc1c(OC)cc(/C=C/C(=O)N2CCC=CC2=O)cc1OC,inactive
